Assay results reported in ChEMBL document CHEMBL1201862, “PubChem BioAssay data set” (2004).
The whole screen tested about 15,000 sequences, of which about 800 (5.3%) were called active. No stated cut-off is given here; in the data, active = GI50 up to about 1.1 µM and inactive = higher. The list is a sample of the results. Potency and affinity values are given separately.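 A five-concentration, 48-hour dose response in 96-well plates underlies each endpoint, interpolated linearly between surrounding concentrations. At the GI50, growth is halved.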

test system: DMS-114; test: NCI tumour cell line growth inhibition, 48 h

Row | Substance | GI50 [µM]
1 | [Bis(aminomethyl)tetramethylenesilane]dichloropaltinum(II), CHEMBL2146205 | 5.89
2 | [Bis(aminomethyl)diethylsilane]tetrachloroplatinum(IV), CHEMBL2146203 | 2.23
3 | cis-Bis[[(trimethylsilyl)methyl]amino]tetrachloroplatinum(IV), CHEMBL2146191 | 4.09
4 | [Bis(aminomethyl)pentamethylenesilane]dichloropaltinum(II), CHEMBL2146202 | 4.01
5 | [Bis(aminomethyl)dimethylsilane]dichloroplatinum (II), CHEMBL2146201 | 12
6 | [Bis(aminomethyl)pentamethylenesilane]tetrachloropaltinum(IV), CHEMBL2146204 | 2
7 | [Bis(aminomethyl)ethylmethylsilane]tetrachloroplatinum(IV), CHEMBL2146192 | 1.17
8 | mu-(1,7-nanodiamine-N,N')bis-(cis-aminedichloroplatimum (II)), CHEMBL2146215 | 6.18
9 | [Bis(aminomethyl)dimethylsilane]tetrachloroplatinum(IV), CHEMBL2146190 | 1.38
10 | [Bis(aminomethyl)tetramethylenesilane]tetrachloropaltinum(IV), CHEMBL2146189 | 1.91
